Measured values reported in PubChem BioAssay (NCI).
This is part of a sample that, as a whole, favours compounds with a hit. Of some 83,000 tested, about 20% had one in any assay.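 Single-dose data. Exposure time 48 hours. Values below 10 considered active.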 A number with no mark means an inactive call. Active and inactive are the calls of the source.

Columns and labels:
Assay in all cases: NCI-60 one-dose screen, 48 h (100 = growth as untreated, 0 = no growth, -100 = all killed)
Settings in all cases: 10 µM unless noted
[1] = system: T-47D breast
[2] = system: BT-549 breast
[3] = system: MDA-MB-435 melanoma
[4] = system: SW-620 colon
[5] = system: MCF7 breast
[6] = system: HCT-116 colon
[7] = system: HCC-2998 colon
[8] = system: KM12 colon

COc1ccc(C(=O)/C=C/c2ccc(Cl)cc2)cc1S(=O)(=O)Nc1c(N)nc(SC)[nH]c1=O
growth [1]: 62.5%
growth [2]: 60.5%
growth [3]: 80%
growth [4]: 7.52% (active)
growth [5]: 18.8%
growth [6]: 11.4%
growth [7]: 90.8%
growth [8]: 12.8%

Cn1cc(-c2csc(-c3cn(CCCN4CCOCC4)c4ccccc34)n2)c2cccnc21
growth [1]: 62.1%
growth [2]: 88.7%
growth [3]: 91.6%
growth [4]: 94.6%
growth [5]: 85.6%
growth [6]: 84.4%
growth [7]: 92.9%
growth [8]: 85.4%

COCCn1cc(-c2csc(-c3c[nH]c4ccc(Br)cc34)n2)c2cccnc21
growth [1]: -1.1% (active)
growth [2]: 22.6%
growth [3]: 29%
growth [4]: 27.9%
growth [5]: 12%
growth [6]: 24.2%
growth [7]: 15.3%
growth [8]: 13.4%

Cn1cc(-c2ccc(-c3cn(C)c4ccc(Cl)cc34)[nH]2)c2cc(Cl)ccc21
growth [1]: -51.1% (active)
growth [2]: -83.7% (active)
growth [3]: 19.5%
growth [4]: -83.1% (active)
growth [5]: 18.8%
growth [6]: -85.5% (active)
growth [7]: -72.2% (active)
growth [8]: -33.5% (active)

N#Cc1c(-c2ccccc2)nc(SCC(O)CN2CCOCC2)nc1N1CCOCC1 (stereo not given)
growth [1]: 26%
growth [2]: 29.5%
growth [3]: 53%
growth [4]: 78.6%
growth [5]: 4.99% (active)
growth [6]: 57.5%
growth [7]: 72.9%
growth [8]: 69.1%

Cc1ccc(CNc2c3ccccc3nc3ccccc23)cc1
growth [1]: 25.1%
growth [2]: 71.3%
growth [3]: 31.2%
growth [4]: 20.2%
growth [5]: 9.04% (active)
growth [6]: 12%
growth [7]: -2.62% (active)
growth [8]: 23.4%

O=C(CCl)NNc1nccc(Nc2ccc(S(=O)(=O)Nc3ccncc3)cc2)n1
growth [1]: 15.9%
growth [2]: 25.6%
growth [3]: 41.3%
growth [4]: 28.5%
growth [5]: 22.3%
growth [6]: 10.7%
growth [7]: 95.3%
growth [8]: 62%

C#CCNC(=O)[C@]1(C)CCC[C@@]2(C)[C@H]1CC=C1C=C(C(C)C)CC[C@@H]12
growth [1]: 85.2%
growth [2]: 100%
growth [3]: 104%
growth [4]: 109%
growth [5]: 85.6%
growth [6]: 107%
growth [7]: 100%
growth [8]: 100%

COC(=O)c1c2c(n3ccccc13)C(=O)c1ccccc1C2=O
growth [1]: 73.4%
growth [2]: 68.1%
growth [3]: 84.6%
growth [4]: 40.9%
growth [5]: 42.5%
growth [6]: 27.9%
growth [7]: 88.3%
growth [8]: 49.7%

Cc1ccc(C)c(/C=C2\CN(C(=O)OC(C)(C)C)C/C(=C\c3cc(C)ccc3C)C2=O)c1
growth [1]: 61.4%
growth [2]: 85.5%
growth [3]: -9.21% (active)
growth [4]: 18.5%
growth [5]: 23.3%
growth [6]: -16.7% (active)
growth [7]: 52.2%
growth [8]: 16.7%

Cc1ccc(N2C(=O)CCC2=O)cc1
growth [1]: 105%
growth [2]: 80.6%
growth [3]: 102%
growth [4]: 96.1%
growth [5]: 94.6%
growth [6]: 92.9%
growth [7]: 108%
growth [8]: 103%

Cc1ccc(Cl)cc1NC(=O)c1sc2nc3c(cc2c1N)C(=O)CCC3
growth [1]: 82.9%
growth [2]: 93.5%
growth [3]: -3.04% (active)
growth [4]: 36.5%
growth [5]: 35.6%
growth [6]: 68%
growth [7]: 74.9%
growth [8]: 37%

COc1ccc(NC(=O)Nc2ccc(OCCCCCC(=O)NO)cc2)cc1
growth [1]: 107%
growth [2]: 99.5%
growth [3]: 94%
growth [4]: 99.7%
growth [5]: 98.3%
growth [6]: 92.3%
growth [7]: 110%
growth [8]: 103%

O=P(O)(O)OCC1OC(n2cnc3c(NCc4ccco4)ncnc32)C(O)C1O (stereo not given)
growth [1]: 42.5%
growth [2]: -12.3% (active)
growth [3]: 16.2%
growth [4]: 14.8%
growth [5]: 0.586% (active)
growth [6]: -31.1% (active)
growth [7]: 0.214% (active)
growth [8]: 44.1%

O=C(CN1CCCCCC1)Nc1nc2ccc(NCc3ccc(Cl)cc3)cc2s1
growth [1]: 94.7%
growth [2]: 92.6%
growth [3]: 100%
growth [4]: 97.9%
growth [5]: 84.9%
growth [6]: 75.8%
growth [7]: 114%
growth [8]: 96.6%

CC[N+]1(CC)CC[N+]2(CCCC(C)CC2)CC1 (stereo not given)
growth [1]: 103%
growth [2]: 113%
growth [3]: 110%
growth [4]: 103%
growth [5]: 96%
growth [6]: 104%
growth [7]: 99.9%
growth [8]: 104%

CCOC(=O)C(=CNc1cnc(Nc2ccc(N3CCOCC3)cc2)nc1Oc1ccc(OC)cc1)C(=O)OCC
growth [1]: 84.7%
growth [2]: 77.3%
growth [3]: 61.7%
growth [4]: 46.8%
growth [5]: 61.3%
growth [6]: 11.4%
growth [7]: 91.7%
growth [8]: 76.8%

NC(=O)c1cnc(Nc2cccc(N)c2)nc1NCCCNC(=O)C1CCC1
growth [1]: 106%
growth [2]: 26.7%
growth [3]: 82.6%
growth [4]: 86.8%
growth [5]: 74.7%
growth [6]: 65.5%
growth [7]: 103%
growth [8]: 74.8%

C=C(C)[C@@H]1CCC[C@]2(C(=O)O)CC[C@]3(C)[C@@H](CC[C@@H]4[C@@]5(C)C/C(=C/c6ccncc6)C(=O)C(C)(C)[C@@H]5CC[C@]43C)[C@@H]12
growth [1]: 47.5%
growth [2]: 46.5%
growth [3]: 19.8%
growth [4]: 17.5%
growth [5]: 19.1%
growth [6]: 4.88% (active)
growth [7]: 23.8%
growth [8]: 19.7%

C=CCN1C(=O)c2cccc3c(N4CCOCC4)ccc(c23)C1=O
growth [1]: -2.1% (active)
growth [2]: -47.8% (active)
growth [3]: 0.357% (active)
growth [4]: 7.24% (active)
growth [5]: -0.408% (active)
growth [6]: -25.4% (active)
growth [7]: -34% (active)
growth [8]: -56.4% (active)

O=C(CCSc1nnc2n(Cc3ccccc3)c(=O)c3c4c(sc3n12)CCCC4)N1CCN(c2ccccc2)CC1
growth [1]: 101%
growth [2]: 99.5%
growth [3]: 91.2%
growth [4]: 101%
growth [5]: 98.4%
growth [6]: 100%
growth [7]: 96.5%
growth [8]: 92.9%

Cc1ncc(C(=O)Nc2ccc(CN3CCN(C)CC3)c(C(F)(F)F)c2)cc1C#Cc1cnc(N)c2ncccc12
growth [1]: 51.4%
growth [2]: 42.4%
growth [3]: -66.5% (active)
growth [4]: 16.6%
growth [5]: -58.6% (active)
growth [6]: -75.5% (active)
growth [7]: 52.1%
growth [8]: 7.51% (active)

Cn1cc(-c2csc(-c3c[nH]c4ccc(F)cc34)n2)c2ccnc(Cl)c21
growth [1]: 24.3%
growth [2]: 78.2%
growth [3]: 88.2%
growth [4]: 41.5%
growth [5]: 59.5%
growth [6]: 61.2%
growth [7]: 70.8%
growth [8]: 55.1%

COC(=O)C(Cc1ccccc1)NC(=O)c1ccc(NC(=O)c2[nH]c(C)c(Cl)c2Cl)c(OC(C)C)c1 (stereo not given)
growth [1]: 36.5%
growth [2]: 82.1%
growth [3]: 100%
growth [4]: 42.4%
growth [5]: 32.8%
growth [6]: 0.768% (active)
growth [7]: 80.1%
growth [8]: 39.8%

C[C@H](CCCC(=O)NCC#CCN1CCN(C)CC1)[C@H]1CC[C@H]2[C@@H]3CC[C@@H]4CC(=O)CC[C@]4(C)[C@H]3CC[C@]12C
growth [1]: 101%
growth [2]: 76.8%
growth [3]: 95.5%
growth [4]: 98.7%
growth [5]: 79.7%
growth [6]: 68.2%
growth [7]: 104%
growth [8]: 99.8%

CCOC(=O)c1cnc2c(N=Nc3ccc(OC)cc3)c(N)nn2c1N
growth [1]: 104%
growth [2]: 120%
growth [3]: 95%
growth [4]: 101%
growth [5]: 85.9%
growth [6]: 101%
growth [7]: 106%
growth [8]: 99.6%

COC(=O)CCC/C=C\C[C@H]1C=CC(=O)/C1=C/C[C@@H](O)C/C=C\CC(F)(F)F
growth [1]: 2.7% (active)
growth [2]: -18.3% (active)
growth [3]: 4.2% (active)
growth [4]: -36% (active)
growth [5]: 4.67% (active)
growth [6]: -61.4% (active)
growth [7]: -68.7% (active)
growth [8]: -31.7% (active)

COc1cc(/C=C/C(=O)c2ccc(-n3cc(CN4CCN(c5cc6c(cc5F)c(=O)c(C(=O)O)cn6C5CC5)CC4)nn3)cc2)ccc1O
growth [1]: 75.3%
growth [2]: 90.4%
growth [3]: 74%
growth [4]: 85.4%
growth [5]: 37.6%
growth [6]: -53.4% (active)
growth [7]: 59.3%
growth [8]: 29.9%

CC(C)(C)c1cc(Cl)c(O)c(CNCCO)c1
growth [1]: 98.7%
growth [2]: 109%
growth [3]: 101%
growth [4]: 86.4%
growth [5]: 96.3%
growth [6]: 99.1%
growth [7]: 104%
growth [8]: 111%

CC1(C)[C@@H](O[C@@H]2OC[C@@H](O[C@@H]3O[C@H](CO)[C@@H](O)[C@H](O)[C@H]3O[C@@H]3OC[C@@H](O)[C@H](O)[C@H]3O)[C@H](O)[C@H]2O[C@@H]2O[C@H](CO)[C@@H](O)[C@H](O)[C@H]2O)CC[C@]2(C)[C@H]3CC[C@]45OC[C@@]6(CC[C@](C)(C=O)C[C@H]64)[C@H](O)C[C@@]5(C)[C@]3(C)CC[C@@H]12
growth [1]: -55.7% (active)
growth [2]: -94% (active)
growth [3]: -83.8% (active)
growth [4]: -58.4% (active)
growth [5]: -59.6% (active)
growth [6]: -75.9% (active)
growth [7]: -82.1% (active)
growth [8]: -62% (active)
